From PubChem
A selection: hits, their analogues and other compounds. The true share with any hit is near 19%.
HT1080-NT tox: kills 2HG-producing HT-1080-NT fibrosarcoma cells; Potency, µM (highest dose often 46.1 µM), without a hit: at the highest dose activity, negative = less viability, hits mostly cytotoxic; HT-1080-NT fibrosarcoma viability, CellTiter-Glo ATP luminescence, 48 h; hit rate 1.6% among 360,000; AID 686970;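 also: NT is the 2HG producing partner of a matched IDH1 knockdown line; potency is read from the fitted curve at half-maximal effect; 0% = DMSO-treated cells and -100% = media-only wells without cells; nearly all actives have a fitted effect of over 55% in size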
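HT-1080-NT fibrosarcoma cells (2HG-overproducing), 750 cells/well in RPMI with 5% FBS, dosed after 2 h and incubated 48 h at 37C. CellTiter-Glo luminescence normalized to DMSO and no-cell wells; concentration-response curves fitted and classed.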
HT1080 IDH1KD tx: toxicity to HT-1080 IDH1 knockdown cells (counter line); HT-1080 IDH1 knockdown viability, ATP luminescence, 48 h; Potency, µM (series often up to 46.1 µM), inactives show at the top dose activity, negative = toxicity, actives largely listed as cytotoxic; hit rate 2% among 360,000; AID 686971;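 also: potency is read from the fitted curve at half-maximal effect; 0% = DMSO wells and -100% = cell-free medium wells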
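Cytotoxicity counter-line: IDH1KD HT-1080, 48 h, CellTiter-Glo. Curves classed by r2, magnitude and activity.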
TDP1 cell noCPT: qHTS for Inhibitors of human tyrosyl-DNA phosphodiesterase 1 (TDP1): qHTS in cells in absence of CPT | DT40 Tdp1-/- hTDP1 cells, no CPT, ATP luminescence, 48 h | hit rate 15% among 420,000 | Potency, µM (titrated, usually from 46.2 µM), for the others: top-dose activity change, negative = growth inhibition, most hits filed as inhibitors; also: potency is read from the fitted curve at half-maximal effect; nearly all actives have a fitted effect of over 55% in size
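No-CPT arm: Tdp1-/-;hTDP1 DT40 cells (400/well) plus compounds, incubated ≥48 hr at 37 °C. Readout CellTiter-Glo luminescence.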
TDP1 cell CPT: growth inhibition of DT40 Tdp1-/-;hTDP1 cells with camptothecin (screen for TDP1 inhibitors); AID 686979; hit rate 12% among 420,000; Potency, µM (doses to about 46.2 µM), for the others: at the top dose activity change, negative = growth inhibition, hits mostly inhibitors; chicken DT40 Tdp1-/-;hTDP1 cells + 20 nM CPT, ATP luminescence, 48 h; also: potency is read from the fitted curve at half-maximal effect; nearly all actives have a fitted effect of over 55% in size
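Cell growth measured by CellTiter-Glo luminescence after a minimum 48 h, 37 C compound exposure with 20 nM CPT in Tdp1-knockout DT40 cells stably expressing hTDP1, seeded 400/well; qHTS titration format.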
IL-1B inflam inh: inhibitors of inflammasome signaling (IL-1 beta secretion) | hit rate 4.7% among 360,000 | THP-1 LPS/ATP IL-1B secretion, AlphaLISA, 16 h; hits give low values | activity change, % at 57.5 µM; in the data active = activity change below about -50%; inconclusive = mostly about -30% to -49%
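Secreted IL-1B measured by AlphaLISA bead assay after 16 h compound exposure of THP-1 cells; compounds (final up to 57.5 uM) added 1 h before LPS (250 ng/mL) and ATP (1.25 mM) stimulation; lower signal means less secretion.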
The depositor's hits bear a star; [ ] = dose if it differs, or a comment. Unless noted, calls follow the shape of the dose curve; as a rule, active = well fitted curve in the direction sought with a large enough effect; inconclusive = small, poorly fitted or top-dose-only effect, or another doubt; inactive = no such curve, though single readings can be large; an effect the other way counts as inactive or inconclusive. Unless noted, % is scaled to controls: 0 for no effect and ±100 for the full control effect.

Results for O=C(O)CCn1cc(/C=C/C(=O)c2ccc(Cl)cc2)c(-c2ccc(Br)cc2)n1 ?
HT1080-NT tox: -29%; HT1080 IDH1KD tx: inconclusive; TDP1 cell noCPT: 23µM*; TDP1 cell CPT: 16µM*; IL-1B inflam inh: -93*

How did Cc1ccc(S(=O)(=O)NC(=O)N[C@@H](C)Cc2ccccc2)cc1 do in these assays?
TDP1 cell noCPT: 8%; TDP1 cell CPT: 20%

What do the screens show for `COc1ccc(C(=O)Nc2ccccc2N2CCOCC2)cc1S(=O)(=O)N1CCOCC1`?
HT1080-NT tox: 16%; HT1080 IDH1KD tx: 9%; TDP1 cell noCPT: inconclusive; TDP1 cell CPT: inconclusive; IL-1B inflam inh: 0

What do the screens show for `CCC(=O)N1CCN=C1SCc1c(F)cccc1Cl`?
HT1080-NT tox: 2%; HT1080 IDH1KD tx: -2%; TDP1 cell noCPT: 17%; TDP1 cell CPT: -26%; IL-1B inflam inh: -21

Results for Cc1cc(C)n(-c2cc(N3CCN(C(=O)c4cccc(F)c4)CC3)ccc2[N+](=O)[O-])n1 ?
HT1080-NT tox: 1%; HT1080 IDH1KD tx: 1%; TDP1 cell noCPT: -23%; TDP1 cell CPT: -19%; IL-1B inflam inh: inconclusive

What do the screens show for `COc1cc(OC)c(C(=O)NC23CC4CC(CC(C4)C2)C3)cc1OC`?
HT1080-NT tox: -4%; HT1080 IDH1KD tx: -7%; TDP1 cell noCPT: 18µM*; TDP1 cell CPT: inconclusive; IL-1B inflam inh: 3

Results for Cc1cccc(C(=O)Nc2cccc(NC(=O)c3ccccc3)c2)c1 ?
HT1080-NT tox: -20%; HT1080 IDH1KD tx: -22%; TDP1 cell noCPT: inconclusive; TDP1 cell CPT: -6%; IL-1B inflam inh: -21

How did CC(C)(C)OC(=O)N[C@H](C(=O)OC(C)(C)C)c1ccc(C(F)(F)F)cc1 do in these assays?
HT1080-NT tox: -6%; HT1080 IDH1KD tx: 2%; TDP1 cell noCPT: 2%; TDP1 cell CPT: -7%; IL-1B inflam inh: 24

How did Cc1cc(C)c2nc(C)cc(Nc3ccc(C(=O)NCCO)cc3)c2c1 do in these assays?
HT1080-NT tox: -14%; HT1080 IDH1KD tx: -14%; TDP1 cell noCPT: inconclusive; TDP1 cell CPT: -5%; IL-1B inflam inh: -90*

How did CCOc1ccc(S(=O)(=O)N2CCN(C(=O)Cc3ccc(S(=O)(=O)N4CCOCC4)s3)CC2)cc1 do in these assays?
HT1080-NT tox: -8%; HT1080 IDH1KD tx: 0%; TDP1 cell noCPT: 23µM*; TDP1 cell CPT: inconclusive; IL-1B inflam inh: -13

How did COc1cc2ccccc2cc1C(=O)Nc1ccc(C)cc1 do in these assays?
HT1080-NT tox: inconclusive; HT1080 IDH1KD tx: inconclusive; TDP1 cell noCPT: inconclusive; TDP1 cell CPT: inconclusive; IL-1B inflam inh: -3

What do the screens show for `S=C(NCCCN1CCOCC1)Nc1cccc(-c2nnc3n2CCCCC3)c1`?
HT1080-NT tox: 17%; HT1080 IDH1KD tx: 10%; TDP1 cell noCPT: -1%; TDP1 cell CPT: 10%; IL-1B inflam inh: -3

Results for O=C(NNC(=S)NC(=O)c1ccccc1[N+](=O)[O-])c1ccccc1[N+](=O)[O-] ?
HT1080-NT tox: 2%; HT1080 IDH1KD tx: 4%; TDP1 cell noCPT: -4%; TDP1 cell CPT: -2%; IL-1B inflam inh: -18

How did CC(C)Cc1nn2c(=O)cc(COC(=O)c3ccccc3NC(=O)C3CCCCC3)nc2s1 do in these assays?
TDP1 cell noCPT: -3%; TDP1 cell CPT: 8%

What do the screens show for `CN(C)C(=O)c1ccc(NC(=O)CN2C(=O)NC3(CCCc4ccccc43)C2=O)cc1` (stereo unspecified)?
HT1080-NT tox: -8%; HT1080 IDH1KD tx: -2%; TDP1 cell noCPT: 1%; TDP1 cell CPT: -20%; IL-1B inflam inh: 12

Results for CC(=O)Nc1ccc(/C=C(\C#N)C(=O)NC2CCCCC2C)cc1 (stereo unspecified) ?
HT1080-NT tox: -4%; HT1080 IDH1KD tx: -12%; TDP1 cell noCPT: inconclusive; TDP1 cell CPT: -1%; IL-1B inflam inh: inconclusive

Results for CNc1nc(N)c([N+](=O)[O-])c(Nc2ccccc2OC)n1 ?
HT1080-NT tox: -12%; HT1080 IDH1KD tx: -23%; TDP1 cell noCPT: 21µM*; TDP1 cell CPT: inconclusive; IL-1B inflam inh: -4

What do the screens show for `Cc1cc(Cl)ccc1OCCCC(=O)Nc1cc(S(=O)(=O)N2CCOCC2)ccc1N1CCOCC1`?
HT1080-NT tox: -8%; HT1080 IDH1KD tx: 3%; TDP1 cell noCPT: 16µM*; TDP1 cell CPT: inconclusive; IL-1B inflam inh: -27

Results for CCC/C=C/c1ccc(CN2C(CC(C)C)C(=O)N(Cc3cn(CCC4OCCCO4)nn3)CCS2(=O)=O)cc1 (stereo unspecified) ?
HT1080-NT tox: -17%; HT1080 IDH1KD tx: inconclusive; TDP1 cell noCPT: 23µM*; TDP1 cell CPT: inconclusive; IL-1B inflam inh: inconclusive

How did CCCCn1c(N)c(N(CCOC)C(=O)CN2C(=O)c3ccccc3C2=O)c(=O)[nH]c1=O do in these assays?
HT1080-NT tox: 0%; HT1080 IDH1KD tx: 1%; TDP1 cell noCPT: 4%; TDP1 cell CPT: -4%; IL-1B inflam inh: 9

What do the screens show for `N#C/C(=C\c1c(F)cccc1Cl)C(=O)NC1CC1`?
HT1080-NT tox: -22%; HT1080 IDH1KD tx: -12%; TDP1 cell noCPT: inconclusive; TDP1 cell CPT: inconclusive; IL-1B inflam inh: -74*

How did Cc1ccc(-n2cc(CNC(C)c3cnn(C)c3C)c(-c3ccc(F)cc3)n2)cc1 (stereo unspecified) do in these assays?
HT1080-NT tox: 1%; HT1080 IDH1KD tx: 1%; TDP1 cell noCPT: 2.9µM*; TDP1 cell CPT: 5.2µM*; IL-1B inflam inh: inconclusive

What do the screens show for `CC1(C)CCCC2(C)C3C(O)CC2(C)C(O)C31` (stereo unspecified)?
TDP1 cell noCPT: 2%; TDP1 cell CPT: 0%

How did COc1ccc(C(=O)NC(=O)COC(=O)C2COc3ccccc3O2)cc1 (stereo unspecified) do in these assays?
HT1080-NT tox: 2%; HT1080 IDH1KD tx: 5%; TDP1 cell noCPT: -25%; TDP1 cell CPT: -14%; IL-1B inflam inh: 10

How did COC(=O)c1cc(NC(=O)c2cc(-c3ccccc3Cl)oc2C(F)(F)F)ccc1N1CCOCC1 do in these assays?
HT1080-NT tox: -21%; HT1080 IDH1KD tx: inconclusive; TDP1 cell noCPT: 21µM*; TDP1 cell CPT: inconclusive; IL-1B inflam inh: inconclusive

How did COc1cccc(C(=O)Nc2ccc3nc(SCc4ccc(C)cc4)sc3c2)c1 do in these assays?
TDP1 cell noCPT: 16µM*; TDP1 cell CPT: 16µM*

How did CCc1nc(N)nc(N)c1-c1ccc(Cl)c([N+](=O)[O-])c1 do in these assays?
HT1080-NT tox: inconclusive; HT1080 IDH1KD tx: 0.18µM*; TDP1 cell noCPT: 0.052µM*; TDP1 cell CPT: 0.18µM*; IL-1B inflam inh: -1

Results for COCCCNc1nc(SCc2ccccc2)nc2sc3c(c12)CCC3 ?
HT1080-NT tox: -2%; HT1080 IDH1KD tx: 12%; TDP1 cell noCPT: 21µM*; TDP1 cell CPT: inconclusive; IL-1B inflam inh: 7
